According to PubChem BioAssay (EPA / NIEHS):
Calls of active or inactive are those of the source. Rule for the calls: active = hit-call score of the fitted dose curve at least 0.9, where 1 is the maximum; inactive = score below 0.9.

Experiment: CCTE_Shafer_MEA_acute_network_burst_percentage: CCTE's Neural Acute Assay for Percentage of Network Bursts, Shafer Lab (AID 2284022);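 note: curves fitted for loss so actives lower network burst percentage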;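 for outcome: rat primary cortical neuron networks on multiwell MEA recorded 40 min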
Procedure, shortened: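 Network burst percentage (spikes in network bursts divided by total spikes) recorded at 37 C over 40 min baseline and 40 min after compound, 0.03-40 uM, in rat cortical cultures at DIV 13 or 15. Analysed as percent change from baseline versus DMSO.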
With CCOc1nc(F)cc2nc(S(=O)(=O)Nc3c(Cl)cccc3Cl)nn12 the outcome was “inactive”.
For N#CN=C1SCCN1Cc1ccc(Cl)nc1, the AC50 was 4760 nM (active).
For Clc1nc(Cl)nc(Nc2ccccc2Cl)n1, the outcome was “inactive”.
In the case of CC1(C)C(C(=O)OC(C#N)c2cccc(Oc3ccccc3)c2)C1(C)C (stereo not given), the AC50 is reported as 1540 nM (active).
With O=C(Nc1ccccc1-c1ccc(Cl)cc1)c1cccnc1Cl the outcome was “inactive”.
For CNC(=O)Oc1cccc2ccccc12, the outcome was “inactive”.
For COP(=S)(OC)SCn1nnc2ccccc2c1=O, the outcome was “inactive”.
In the case of OC(c1ccc(Cl)cc1)(c1ccc(Cl)cc1)C(Cl)(Cl)Cl, the AC50 is reported as 20000 nM (active).
In the case of C=C(C)CN(CC)c1c([N+](=O)[O-])cc(C(F)(F)F)cc1[N+](=O)[O-], the outcome is reported as “inactive”.
For CN/C(=N\[N+](=O)[O-])NCc1cnc(Cl)s1, the outcome was “inactive”.

Experiment: CCTE_Shafer_MEA_acute_cross_correlation_area: CCTE's Neural Acute Assay for Area of Cross Correlation, Shafer Lab (AID 2284024);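 note: area under pooled inter-electrode spike cross-correlation near zero lag as percent change from own baseline; curves fitted for loss of cross-correlation area so actives lower synchrony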;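 for outcome: rat primary cortical neuron networks on 48-well MEA at DIV 13 or 15 with 40 min exposure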
Procedure, shortened: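 Percent change in well-wide cross-correlation area (window around zero lag) between 40 min baseline and 40 min post-compound recordings, 37 C; rat cortical cultures on MEA at DIV 13 or 15, dosed 0.03-40 uM, wells needing >/= 10 active electrodes.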
For CCOc1nc(F)cc2nc(S(=O)(=O)Nc3c(Cl)cccc3Cl)nn12, the outcome was “inactive”.
With N#CN=C1SCCN1Cc1ccc(Cl)nc1 the outcome was “inactive”.
For Clc1nc(Cl)nc(Nc2ccccc2Cl)n1, the outcome was “inactive”.
In the case of CC1(C)C(C(=O)OC(C#N)c2cccc(Oc3ccccc3)c2)C1(C)C (stereo not given), the AC50 is reported as 645 nM (active).
In the case of O=C(Nc1ccccc1-c1ccc(Cl)cc1)c1cccnc1Cl, the outcome is reported as “inactive”.
With CNC(=O)Oc1cccc2ccccc12 the outcome was “inactive”.
In the case of COP(=S)(OC)SCn1nnc2ccccc2c1=O, the outcome is reported as “inactive”.
For OC(c1ccc(Cl)cc1)(c1ccc(Cl)cc1)C(Cl)(Cl)Cl, the outcome was “inactive”.
In the case of C=C(C)CN(CC)c1c([N+](=O)[O-])cc(C(F)(F)F)cc1[N+](=O)[O-], the outcome is reported as “inactive”.
In the case of CN/C(=N\[N+](=O)[O-])NCc1cnc(Cl)s1, the AC50 is reported as 160 nM (active).
